# This excerpt belongs to a sample that is enriched for hits.
# HT1080-NT tox = kills 2HG-producing HT-1080-NT fibrosarcoma cells; HT-1080-NT fibrosarcoma viability, CellTiter-Glo ATP luminescence, 48 h; Potency, µM (titrated, usually from 46.1 µM), for the others: top-dose activity, negative = less viability, actives largely listed as cytotoxic; 1.6% of 360,000 active;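 note: NT is the 2HG producing partner of a matched IDH1 knockdown line; potency is the fitted concentration of half-maximal effect; 0% = DMSO-treated cells and -100% = media-only wells without cells; nearly all actives have a fitted effect of over 55% in size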
#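 750 cells/well, RPMI + 5% FBS; 2 h settle, compound pin-transfer, 48 h at 37 degrees C. CellTiter-Glo 10 min RT, luminescence. Normalized to DMSO and media-only wells.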
# IL-1B inflam inh = blocks inflammasome-driven IL-1 beta release; THP-1 LPS/ATP IL-1B secretion, AlphaLISA, 16 h; active compounds read low; activity change, % at 57.5 µM; 4.7% of 360,000 active; AID 743279; in the data active = activity change below about -50%; inconclusive = mostly about -30% to -49%
#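 THP-1 cells pretreated 1 hr with compounds (up to 57.5 uM final), then stimulated with LPS (250 ng/mL final) plus ATP (1.25 mM final); secreted IL-1B measured by AlphaLISA after 16 hr, decreased signal indicating inhibition.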
# DT40 TDP1 no CPT = qHTS for Inhibitors of human tyrosyl-DNA phosphodiesterase 1 (TDP1): qHTS in cells in absence of CPT; DT40 Tdp1-/- hTDP1 cells, no CPT, ATP luminescence, 48 h; Potency, µM (highest dose often 46.2 µM), for the others: at the highest dose activity change, negative = growth inhibition, most hits filed as inhibitors; 15% of 420,000 active; note: potency is the fitted concentration of half-maximal effect; nearly all actives have a fitted effect of over 55% in size
#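 Growth kinetics read by CellTiter-Glo luminescence after ≥48 hr at 37 °C. Cells: DT40 Tdp1-/- stably carrying human TDP1, 400 per well, compound exposure in the absence of CPT (DMSO vehicle).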
# HT1080 IDH1KD tx = HT-1080 IDH1 knockdown cell toxicity (counter line). HT-1080 IDH1 knockdown viability, ATP luminescence, 48 h. Potency, µM (doses to about 46.1 µM), inactives show at the highest dose activity, negative = toxicity, usual class: cytotoxic. 2% of 360,000 active;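 note: potency is the fitted concentration of half-maximal effect; 0% = DMSO wells and -100% = cell-free medium wells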
#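 Assay cells: HT-1080 with IDH1 knockdown, 750 per well, RPMI/5% FBS. Exposure: 48 h at 37 °C following 2 h pre-incubation. Read: CellTiter-Glo luminescence; fitted concentration-response, curve class assigned.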
# ALOX12 inh = ALOX12 (human) lipoxygenase inhibition. AID 1671190. Potency, µM (series often up to 108 µM), for inactives: at the top dose activity change, negative = inhibition, usual class: inhibitors. P18054. purified 12hLO, xylenol orange hydroperoxide absorbance. 1.1% of 580,000 active; note: potency is the fitted concentration of half-maximal effect
# Target sequence (P18054 whole entry, looked up): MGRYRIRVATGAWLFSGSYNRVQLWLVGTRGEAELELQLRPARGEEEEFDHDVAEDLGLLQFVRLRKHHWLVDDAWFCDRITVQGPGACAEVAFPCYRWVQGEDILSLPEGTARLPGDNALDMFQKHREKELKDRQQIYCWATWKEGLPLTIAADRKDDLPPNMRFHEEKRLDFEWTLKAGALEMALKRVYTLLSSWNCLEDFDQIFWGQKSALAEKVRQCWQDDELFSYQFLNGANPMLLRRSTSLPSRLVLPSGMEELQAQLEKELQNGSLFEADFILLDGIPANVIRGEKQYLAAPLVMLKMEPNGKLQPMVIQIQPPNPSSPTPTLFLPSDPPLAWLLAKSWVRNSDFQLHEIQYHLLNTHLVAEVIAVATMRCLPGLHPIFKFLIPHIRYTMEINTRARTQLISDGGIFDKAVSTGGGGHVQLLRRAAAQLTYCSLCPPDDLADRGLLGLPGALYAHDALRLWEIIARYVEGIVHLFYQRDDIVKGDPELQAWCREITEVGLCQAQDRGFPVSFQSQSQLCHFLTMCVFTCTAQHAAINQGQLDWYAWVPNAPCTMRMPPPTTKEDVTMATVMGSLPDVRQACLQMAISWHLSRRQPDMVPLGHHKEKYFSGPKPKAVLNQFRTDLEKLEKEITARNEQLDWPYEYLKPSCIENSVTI
#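 Purified human 12hLO (150 nM final) in 25 mM Hepes, 0.01% Triton X-100, pH 7.0 was preincubated 15 min at room temperature with compound. Then 40 uM arachidonic acid was added, 30 min. Hydroperoxide was read by Fe-XO absorbance ratio 573/405 nm.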
# TDP1 cell CPT = DT40-hTDP1 cell growth loss with CPT | 12% of 420,000 active | chicken DT40 Tdp1-/-;hTDP1 cells + 20 nM CPT, ATP luminescence, 48 h | AID 686979 | Potency, µM (highest dose often 46.2 µM), inactives show top-dose activity change, negative = growth inhibition, actives largely listed as inhibitors; note: potency is the fitted concentration of half-maximal effect; nearly all actives have a fitted effect of over 55% in size
#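 Chicken DT40 Tdp1-/- cells complemented with human TDP1, 400 cells/well, exposed to compounds plus 20 nM camptothecin for at least 48 h at 37 C; viability read as ATP content by CellTiter-Glo luminescence.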
# An asterisk follows results filed as active; ? = inconclusive; nt = no result shown; [ ] = another dose, or the depositor's remark. Unless noted, calls come from the whole dose curve; as a rule, active = well fitted curve in the direction sought with a large enough effect; inconclusive = small, poorly fitted or top-dose-only effect, or another doubt; inactive = no such curve, though single readings can be large; an effect the other way counts as inactive or inconclusive. Unless noted, % is set by controls: 0 for no effect and ±100 for the full control effect.
SMILES,HT1080-NT tox,IL-1B inflam inh,DT40 TDP1 no CPT,HT1080 IDH1KD tx,ALOX12 inh,TDP1 cell CPT
COc1ccc(N(CC(=O)Nc2ccc(OC)cc2OC)S(=O)(=O)c2ccccc2)cc1,-24%,14,18µM*,?,3%,23µM*
O=C(COc1ccc(F)cc1)Nc1ccc2nc(SCc3ccccc3)sc2c1,nt,nt,?,nt,-8%,?
Cn1c(O)c(N=NC(=O)c2cccc(S(=O)(=O)N3CCCCC3)c2)c2ccccc21,-22%,-22,?,-19%,-15%,16µM*
Cc1cccc(-n2cnc3cc(C(=O)NCc4ccccc4Cl)ccc32)c1,nt,nt,?,nt,-7%,16µM*
COc1ccccc1CCNC(=O)C(=O)NCC1OCCN1S(=O)(=O)c1ccc(C)cc1 (stereo not drawn),4%,20,?,1%,2%,-23%
CCOC(=O)c1scc(-c2ccccc2)c1S(=O)(=O)Nc1ccccc1OC,nt,nt,21µM*,nt,?,18µM*
Cc1ccc(NC(=O)CN2C(=O)CC(c3ccc(F)cc3)=Nc3ccccc32)cc1F,nt,nt,12µM*,nt,-10%,12µM*
Cc1ccc2c(c1)C(c1ccccc1)N(C(=O)COc1ccc(Cl)cc1Cl)CC(=O)N2 (stereo not drawn),nt,nt,21µM*,nt,3%,21µM*
Cc1ccc(Nc2nc(NCC3CCCO3)nc3c2cnn3-c2ccccc2)cc1 (stereo not drawn),nt,nt,nt,nt,-3%,nt
Cc1cc(Br)cn2c(Cc3ccsc3)c(-c3ccc(Cl)cc3)nc12,?,89,18µM*,?,nt,15µM*
Cc1nc2c(c(C)c1CCC(=O)N1CCN(c3ccccc3)CC1)c(=O)n(C)c(=O)n2C,nt,nt,-28%,nt,8%,-3%
O=C1CCc2cc(OCCCCc3nnnn3C3CCCCC3)ccc2N1,1%,-7,16µM*,0%,4%,?
CCN(CC(=O)N1CCN(Cc2ccccc2)CC1)S(=O)(=O)c1ccccc1,1%,7,?,-1%,-7%,-22%
COc1cccc(-c2cc(C3CCN(S(=O)(=O)c4ccc(C(C)=O)cc4)CC3)[nH]n2)c1,nt,nt,nt,nt,25%,nt
COc1ccccc1-c1ccc(CN2CCN(c3cc(Cl)ncn3)C(=O)C2)cc1,nt,nt,nt,nt,25%,nt
O=C(Nc1cc(Br)ccc1O)c1cc(-c2ccco2)on1,-15%,-25,?,-19%,28µM*,-2%
Cc1ccc(S(=O)(=O)/N=C(\N)c2ccc(Cl)cc2)cc1,-13%,-4,?,-8%,?,-23%
COc1cc(CN2CCC(C)(NC(C)=O)CC2)cc(Nc2ccccc2)c1,nt,nt,nt,nt,13µM*,nt
Cc1cccc(C(=O)N2C(C(=O)NC3CC3)COC23CCN(C(=O)C(C)(C)C)CC3)c1 (stereo not drawn),nt,nt,nt,nt,-9%,nt
O=C(NCc1ccco1)C1(c2ccccc2)CCCC1,-26%,-1,7.1µM*,3%,-7%,10µM*
COc1ccc(C2CCCCCN2C(=O)CSc2nnnn2C2CC2)cc1 (stereo not drawn),nt,nt,nt,nt,4%,nt
Cc1nc(CS(=O)(=O)c2ccc(Cl)cc2)cc(N2CCOCC2)n1,13%,15,-8%,12%,155%,-8%
CCOc1ccccc1NC(=O)Cc1nc(-c2ccccc2)oc1C,nt,nt,nt,nt,4%,nt
Cc1cc(C)n(-c2ccc(C(=O)Nc3cccnc3Cl)cc2)n1,-5%,-23,?,2%,-3%,?
CCc1nc(N2CCN(CC(=O)NCC3CCCO3)CC2)c(C#N)c2c1COC(C)(C)C2 (stereo not drawn),-14%,-8,?,-2%,?,?
Cc1ccc(-n2c(C)cc(C3N=C(N)Nc4nc5ccccc5n43)c2C)c(C)c1 (stereo not drawn),?,?,23µM*,20µM*,?,21µM*
COc1cc(OC)c(OC)cc1CNC(=O)c1cccc(S(=O)(=O)N2CCc3ccccc3C2)c1,?,9,8.2µM*,-29%,-4%,13µM*

# Compound activity: PubChem, National Center for Advancing Translational Sciences (NCATS)
